Measured values: PubChem BioAssay AID1159580 (chemical genetic matrix, 2015)
Where “and” joins values, the source holds several entries; their conditions need not be identical. Equal entries are not always repeated. Screen size: about 5,500 compounds; about 2,000 (36%) were called active. Inconclusive results (about 18%) are left out. Cut-off read from the data, not from the text of the source: active = normalized growth mostly below about 0.91 (no sharp cut-off); inconclusive = no clear call, values can overlap the other calls; inactive = mostly above about 0.92. The list shows a part of the results.

Assay: chemical genetic growth profiling, strain panel (AID 1159580);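 note: tested at 20 µM; growth read once vehicle control cultures reached saturation at 30 °C; 1 = growth at the plate median or of vehicle wells; lower values mean less growth of the strain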
Conditions: growth OD

Measured: normalized growth

CC(=O)Nc1ccc(S(=O)(=O)Nc2ccc([N+](=O)[O-])cc2)cc1
inactive: S. cerevisiae deletion strains, locus YAL013W, strain DEP1, hits give low values 1.01 | S. cerevisiae deletion strains, locus YBR021W, strain FUR4, hits give low values 0.97 | S. cerevisiae deletion strains, locus YBR229C, strain ROT2, hits give low values 1.01 | S. cerevisiae deletion strains, locus YCL029C, strain bik1, hits give low values 1.01 | S. cerevisiae deletion strains, locus YDL035C, strain GPR1, hits give low values 1.01 | S. cerevisiae deletion strains, locus YDL074C, strain BRE1, hits give low values 0.986 | S. cerevisiae deletion strains, locus YDL101C, strain DUN1, hits give low values 1 | S. cerevisiae deletion strains, locus YDL134C, strain PPH21, hits give low values 1 | S. cerevisiae deletion strains, locus YDL185W, strain tfp1, hits give low values 0.999 | S. cerevisiae deletion strains, locus YDL192W, strain arf1, hits give low values 1.01 | S. cerevisiae deletion strains, locus YDR101C, strain arx1, hits give low values 0.99 | S. cerevisiae deletion strains, locus YDR150W, strain NUM1, hits give low values 1.02 | S. cerevisiae deletion strains, locus YDR162C, strain NBP2, hits give low values 1.01 | S. cerevisiae deletion strains, locus YDR318W, strain mcm21, hits give low values 0.991 | S. cerevisiae deletion strains, locus YDR388W, hits give low values 0.999 | S. cerevisiae deletion strains, locus YDR502C, strain sam2, hits give low values 1 | S. cerevisiae deletion strains, locus YEL061C, strain CIN8, hits give low values 1.01 | S. cerevisiae deletion strains, locus YER110C, hits give low values 0.997 | S. cerevisiae deletion strains, locus YER155C, strain BEM2, hits give low values 1 | S. cerevisiae deletion strains, locus YER167W, strain BCK2, hits give low values 1.01 | S. cerevisiae deletion strains, locus YGL078C, strain dbp3, hits give low values 1 | S. cerevisiae deletion strains, locus YGL086W, strain mad1, hits give low values 1 | S. cerevisiae deletion strains, locus YGL248W, strain PDE1, hits give low values 1 | S. cerevisiae deletion strains, locus YGR078C, strain PAC10, hits give low values 0.995 | S. cerevisiae deletion strains, locus YGR135W, strain pre9, hits give low values 0.996 | S. cerevisiae deletion strains, locus YGR229C, strain SMI1, hits give low values 1.01 | S. cerevisiae deletion strains, locus YGR252W, strain gcn5, hits give low values 0.955 | S. cerevisiae deletion strains, locus YHR030C, strain SLT2, hits give low values 1.01 and 1 | S. cerevisiae deletion strains, locus YHR079C, strain IRE1 (second series), hits give low values 0.997 | S. cerevisiae deletion strains, locus YHR079C, strain IRE1, hits give low values 0.984 | S. cerevisiae deletion strains, locus YHR094C, strain hxt1, hits give low values 1 | S. cerevisiae deletion strains, locus YHR129C, strain ARP1, hits give low values 1 | S. cerevisiae deletion strains, locus YHR200W, strain rpn10, hits give low values 0.992 | S. cerevisiae deletion strains, locus YIL066C, strain RNR3, hits give low values 1.02 | S. cerevisiae deletion strains, locus YIL073C, strain SPO22, hits give low values 1.05 | S. cerevisiae deletion strains, locus YIL125W, strain kgd1, hits give low values 0.996 | S. cerevisiae deletion strains, locus YIR030C, strain dcg1, hits give low values 1.01 | S. cerevisiae deletion strains, locus YJL095W, strain BCK1, hits give low values 0.994 and 0.998 | S. cerevisiae deletion strains, locus YJL134W, strain LCB3, hits give low values 1.01 | S. cerevisiae deletion strains, locus YJL168C, strain set2, hits give low values 0.989 | S. cerevisiae deletion strains, locus YJL187C, strain SWE1 (second series), hits give low values 1.01 | S. cerevisiae deletion strains, locus YJR043C, strain POL32, hits give low values 0.995 | S. cerevisiae deletion strains, locus YJR066W, strain TOR1, hits give low values 0.93 | S. cerevisiae deletion strains, locus YJR075W, strain HOC1, hits give low values 1.01 | S. cerevisiae deletion strains, locus YKL009W, strain mrt4, hits give low values 1.09 | S. cerevisiae deletion strains, locus YKL068W, hits give low values 1 | S. cerevisiae deletion strains, locus YKL085W, strain MDH1 (second series), hits give low values 1.01 | S. cerevisiae deletion strains, locus YKL085W, strain MDH1, hits give low values 1.01 | S. cerevisiae deletion strains, locus YKL190W, strain CNB1, hits give low values 1.01 | S. cerevisiae deletion strains, locus YKR001C, strain vps1, hits give low values 1.01 | S. cerevisiae deletion strains, locus YLR039C, strain RIC1, hits give low values 1.04 | S. cerevisiae deletion strains, locus YLR058C, strain SHM2, hits give low values 1.01 | S. cerevisiae deletion strains, locus YLR102C, strain apc9, hits give low values 0.994 | S. cerevisiae deletion strains, locus YLR113W, strain HOG1, hits give low values 0.969 | S. cerevisiae deletion strains, locus YLR262C, strain YPT6, hits give low values 1.04 | S. cerevisiae deletion strains, locus YLR268W, strain sec22, hits give low values 0.993 | S. cerevisiae deletion strains, locus YLR330W, strain CHS5, hits give low values 1.01 | S. cerevisiae deletion strains, locus YLR342W, strain FKS1 (second series), hits give low values 0.995 | S. cerevisiae deletion strains, locus YLR371W, strain rom2, hits give low values 0.994 | S. cerevisiae deletion strains, locus YLR418C, strain cdc73, hits give low values 0.949 | S. cerevisiae deletion strains, locus YML016C, strain PPZ1, hits give low values 1.01 | S. cerevisiae deletion strains, locus YML032C, strain rad52, hits give low values 0.987 | S. cerevisiae deletion strains, locus YML124C, strain tub3, hits give low values 1 | S. cerevisiae deletion strains, locus YMR078C, strain ctf18, hits give low values 0.993 | S. cerevisiae deletion strains, locus YMR223W, strain ubp8, hits give low values 1 | S. cerevisiae deletion strains, locus YMR263W, strain SAP30, hits give low values 1.01 | S. cerevisiae deletion strains, locus YMR307W, strain GAS1, hits give low values 0.989 | S. cerevisiae deletion strains, locus YNL067W, strain RPL9B, hits give low values 1.01 | S. cerevisiae deletion strains, locus YNL128W, strain TEP1, hits give low values 1.01 | S. cerevisiae deletion strains, locus YNL153C, strain GIM3, hits give low values 0.995 | S. cerevisiae deletion strains, locus YNL183C, strain NPR1, hits give low values 0.941 | S. cerevisiae deletion strains, locus YNL233W, strain BNI4, hits give low values 1 | S. cerevisiae deletion strains, locus YNL250W, strain rad50, hits give low values 0.996 | S. cerevisiae deletion strains, locus YNL271C, strain bni1, hits give low values 1 | S. cerevisiae deletion strains, locus YNL298W, strain CLA4, hits give low values 1 | S. cerevisiae deletion strains, locus YNL307C, strain MCK1, hits give low values 1 | S. cerevisiae deletion strains, locus YNL322C, strain KRE1, hits give low values 1 | S. cerevisiae deletion strains, locus YNR052C, strain pop2, hits give low values 1 | S. cerevisiae deletion strains, locus YOL006C, strain TOP1, hits give low values 0.975 | S. cerevisiae deletion strains, locus YOL012C, strain htz1 1.05 | S. cerevisiae deletion strains, locus YOL147C, strain pex11, hits give low values 0.996 | S. cerevisiae deletion strains, locus YOR061W, strain CKA2, hits give low values 1.01 | S. cerevisiae deletion strains, locus YOR069W, strain VPS5, hits give low values 1 | S. cerevisiae deletion strains, locus YOR136W, strain idh2, hits give low values 0.998 | S. cerevisiae deletion strains, locus YOR144C, strain elg1, hits give low values 0.997 | S. cerevisiae deletion strains, locus YOR184W, strain ser1, hits give low values 1 | S. cerevisiae deletion strains, locus YOR231W, strain MKK1, hits give low values 0.989 | S. cerevisiae deletion strains, locus YOR316C, strain cot1, hits give low values 1 | S. cerevisiae deletion strains, locus YPL055C, strain LGE1, hits give low values 1.03 | S. cerevisiae deletion strains, locus YPL241C, strain CIN2, hits give low values 1.01 | S. cerevisiae deletion strains, locus YPL256C, strain CLN2, hits give low values 0.989 | S. cerevisiae deletion strains, locus YPR119W, strain clb2, hits give low values 0.998 | S. cerevisiae deletion strains, locus YPR141C, strain kar3, hits give low values 1 | S. cerevisiae deletion strains, locus YPR163C, strain tif3, hits give low values 1.01 | S. cerevisiae deletion strains, locus YPR167C, strain met16, hits give low values 0.992 | S. cerevisiae deletion strains, strain wtn01, hits give low values 0.988 | S. cerevisiae strains, strain wild type, hits give low values 1.01
